# Experimental data: publication PMC11006913
# Target: PRRX1 (Homo sapiens, UniProt P54821 80-166)
# Experiment: PBM; 200 nM protein, PBS
# Conditions: dsDNA, one strand shown
# Sequence of PRRX1 (P54821 80-166): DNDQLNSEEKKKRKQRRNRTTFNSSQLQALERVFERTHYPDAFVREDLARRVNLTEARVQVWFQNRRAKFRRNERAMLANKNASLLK
row,Sequence,binding signal
1,AAATATTC,"11.3 upbm affinity estimate (log intensity, higher = more binding, comparable within an allelic series)"
2,ATACCTAA,"11.2 upbm affinity estimate (log intensity, higher = more binding, comparable within an allelic series)"
3,AAATACGA,"11 upbm affinity estimate (log intensity, higher = more binding, comparable within an allelic series)"
4,TGATGAAA,"11.1 upbm affinity estimate (log intensity, higher = more binding, comparable within an allelic series)"
5,TACATCAA,"11.1 upbm affinity estimate (log intensity, higher = more binding, comparable within an allelic series)"
6,ATTGAATG,"11.6 upbm affinity estimate (log intensity, higher = more binding, comparable within an allelic series)"
7,AATCAGCA,"12 upbm affinity estimate (log intensity, higher = more binding, comparable within an allelic series)"
8,AATGTAAC,"11.3 upbm affinity estimate (log intensity, higher = more binding, comparable within an allelic series)"
9,AAAAGAAT,"11 upbm affinity estimate (log intensity, higher = more binding, comparable within an allelic series)"
10,GGCTATAA,"11.4 upbm affinity estimate (log intensity, higher = more binding, comparable within an allelic series)"
11,ACAATTCT,"10.5 upbm affinity estimate (log intensity, higher = more binding, comparable within an allelic series)"
12,AATATCAA,"11.7 upbm affinity estimate (log intensity, higher = more binding, comparable within an allelic series)"

# Target: HOXB6 (Homo sapiens, UniProt P17509 132-218)
# Sequence (P17509 132-218): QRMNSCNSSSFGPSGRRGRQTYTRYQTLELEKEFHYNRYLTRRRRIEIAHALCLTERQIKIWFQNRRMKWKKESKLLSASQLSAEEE
# Experiment: PBM; 200 nM protein, PBS
# Conditions: dsDNA, one strand shown
row,Sequence,binding signal
1,CATTATGA,"11 upbm affinity estimate (log intensity, higher = more binding, comparable within an allelic series)"
2,ATAATGTG,"11.1 upbm affinity estimate (log intensity, higher = more binding, comparable within an allelic series)"
3,ATTAGCGC,"10.6 upbm affinity estimate (log intensity, higher = more binding, comparable within an allelic series)"
4,AATGTACA,"10.3 upbm affinity estimate (log intensity, higher = more binding, comparable within an allelic series)"
5,TGTAAACA,"10 upbm affinity estimate (log intensity, higher = more binding, comparable within an allelic series)"
6,TACTACGA,"10.1 upbm affinity estimate (log intensity, higher = more binding, comparable within an allelic series)"
7,GGTTAATA,"10.9 upbm affinity estimate (log intensity, higher = more binding, comparable within an allelic series)"
8,ACATATCT,"10 upbm affinity estimate (log intensity, higher = more binding, comparable within an allelic series)"
9,AAATAAAC,"10.5 upbm affinity estimate (log intensity, higher = more binding, comparable within an allelic series)"
10,CTATTTTA,"10.5 upbm affinity estimate (log intensity, higher = more binding, comparable within an allelic series)"
11,AAGATTTA,"10 upbm affinity estimate (log intensity, higher = more binding, comparable within an allelic series)"
12,ATGTAATC,"10.5 upbm affinity estimate (log intensity, higher = more binding, comparable within an allelic series)"
13,ATATACGA,"9.93 upbm affinity estimate (log intensity, higher = more binding, comparable within an allelic series)"
14,ACAAATTG,"10.4 upbm affinity estimate (log intensity, higher = more binding, comparable within an allelic series)"
15,AGTATCTA,"10.2 upbm affinity estimate (log intensity, higher = more binding, comparable within an allelic series)"
16,ATCATAAT,"11.2 upbm affinity estimate (log intensity, higher = more binding, comparable within an allelic series)"
17,ATTTTTTA,"10.4 upbm affinity estimate (log intensity, higher = more binding, comparable within an allelic series)"
18,GCATAGTA,"9.78 upbm affinity estimate (log intensity, higher = more binding, comparable within an allelic series)"
